Bioassay records from PubChem BioAssay.
Hits are enriched below; roughly 6.2% of the tested compounds scored in any of these assays.
MARV entry inh – Marburg virus entry inhibition. Marburg virus pseudotyped entry inhibition, cell reporter. Potency, µM (titrated, usually from 37.8 µM), for inactives: top-dose activity change, negative = inhibition, hits mostly inhibitors. 1.8% of 300,000 active; calls by dose curve; tested in HEK293 cells; note: potency is the fitted concentration of half-maximal effect
HCMV inh – blocks human cytomegalovirus replication | HFF cells, HCMV-luciferase reporter, 72 h; active compounds read low | activity change, negative = inhibition, % at 57.5 µM | 4.5% of 410,000 active; in the data active = activity change below about -60%; inconclusive = no clear call, values can overlap the other calls; inactive = above about -39%
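Inhibition of viral replication was scored as loss of reporter luminescence in HFFs infected with HCMV-luciferase (MOI 1 PFU/cell) for 72 h; compounds tested at 2 doses, normalized to buffer and Salinomycin controls.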
LASV entry inh – Lassa virus entry inhibition. 1.2% of 300,000 active. Potency, µM (doses to about 37.9 µM), for inactives: top-dose activity change, negative = inhibition, hits mostly inhibitors. Lassa virus pseudotype entry inhibition, cell reporter; calls by dose curve; tested in HEK293 cells; note: potency is the fitted concentration of half-maximal effect; nearly all actives have a fitted effect of over 50% in size
FMDV antiviral – antivirals against foot and mouth disease virus | Potency, µM (series often up to 57.9 µM), for the others: top-dose activity change, negative = inhibition, actives largely listed as inhibitors | FMDV antiviral cell-based qHTS | AID 1159524 | 1.2% of 410,000 active; calls by dose curve; tested in HEK293T cells; note: read-out not given here; potency is the fitted concentration of half-maximal effect; nearly all actives have a fitted effect of over 45% in size
Active calls of the source: *; ? = inconclusive; · = no result given; ! = repeats disagree; [ ] = dose if it differs, or a comment. % is set by controls: 0 for no effect and ±100 for the full control effect.

SMILES	MARV entry inh	HCMV inh	LASV entry inh	FMDV antiviral
Fc1ccc(NC(=S)NN=Cc2ccccc2Cl)cc1	?	-16	-10%[46.1 µM]	5%
O=C(CC1C(=O)NCCN1Cc1cccc(Oc2ccccc2)c1)NCCc1ccccn1 (centres undefined)	?	23	6.3µM*	-17%
Cc1ccc(C(=O)Nc2ccc3nc(N4CCCCC4)cc(C)c3c2)cc1F	·	?	13%[46.1 µM]	-26%
COc1cccc(CSc2nc3sc(C)c(C)c3c(=O)n2Cc2ccco2)c1	15µM*	33	?	-18%
O=C(C1CC(=O)N(C2CCCC2)C1)N1CCC(Cc2ccccc2)CC1 (centres undefined)	-1%	-65*	1%	·
O=C(Oc1c(CN2CCOCC2)cc(Cl)c2cccnc12)c1ccccc1Br	·	-67*	·	-20%
Cc1cc(C)n(CCc2nc(-c3cccs3)cs2)n1	5%	20	-10%	0%
CN(C)c1ccc(Sc2ccc3nc(N)nc(N)c3c2)cc1	·	-92*	·	-30%
CC(C)C(NC(=O)COc1ccccc1)C(=O)O (centres undefined)	16%	-18	7%	-15%
CCOC(=O)c1c(C)oc2c1c(C(c1cccnc1)N1CCCCC1)c(O)c1ccccc12 (centres undefined)	0%	186	12%	-6%
COc1ccc2ncn(-c3cc(OC(C)c4ccccc4C(F)(F)F)c(C(N)=O)s3)c2c1 (centres undefined)	·	·	0.22µM*	·
NC(N)=Nc1nc(C2COc3ccccc3O2)cs1 (centres undefined)	26%[46.1 µM]	-13	-10%	-1%
CCc1ccc(CN(C)C(=O)CCc2nc3ccccc3n(-c3ccc(OC)cc3)c2=O)cc1	10µM*	-68*	14µM*	?
Cc1sc2ncnc(N3CCN(C(=O)c4ccco4)CC3)c2c1C	?	-67*	?	-21%
CCOC(=O)C1(CCOC)CCN(C(=O)Cc2ccc3ccccc3c2)CC1	10µM*	-24	?	-4%
CCCOc1ccc(NC(=O)CC2C(=O)N(CC)C(=S)N2CCCN2CCN(Cc3ccccc3)CC2)cc1 (centres undefined)	?	-84*	?	4%
Cc1cc(NC(=O)CCc2ccc(-c3ccccc3)o2)no1	?	-102*	?	-2%
COc1cccc(CN2CCN(Cc3ccccc3C(F)(F)F)CC2)c1	?	10	-8%[46.1 µM]	-22%
COc1ccc(-n2c(C)cc(C(=O)COC(=O)Cc3n[nH]c(=O)c4ccccc34)c2C)cc1	?	?	?	28µM*
Nc1ncc([N+](=O)[O-])c(N2CCCCCC2)n1	5%[46.1 µM]	-75*	-3%[46.1 µM]	-8%
O=C(NCC1COc2ccccc2O1)C1CCCN(S(=O)(=O)c2cccc3nsnc23)C1 (centres undefined)	?	-22	26%	?
Cc1cc(C)nc(/N=C(\N)Nc2cccc(OCc3ccccc3)c2)n1	·	-73*	·	32µM*
CC1=C(C)C(=O)C(N2CCOCC2)=CC1=O	1%	-68*	·	0%
COC(=O)c1ccc(CSc2nnc(-c3ccncc3)o2)cc1	14%[46.1 µM]	-68*	?	7%
CCOC(=O)C1CCN(C(c2cccnc2)c2c(NC(=O)c3ccco3)sc(C)c2C)CC1 (centres undefined)	?	-97*	?	25µM*
SMILES	MARV entry inh	HCMV inh	LASV entry inh	FMDV antiviral
FC(F)(F)c1ccc(/C=N/NC(=S)NC2CCCCC2)cc1	-1%	0	-18%	-14%
CCOC(=O)/C=C/C(=O)Nc1cccc([N+](=O)[O-])c1	?	·	?	25µM*
CC(NS(=O)(=O)c1ccc(OCC(=O)NCc2cccnc2)cc1)c1ccccc1 (centres undefined)	7%[46.1 µM]	-21	3%	7%
CCCCC(=O)NC(c1ccccc1Cl)c1ccc2cccnc2c1O (centres undefined)	·	-96*	·	-7%
O=C(N/N=C/c1cccs1)c1n[nH]c2c1CCCC2	?	-85*	2.2µM*	-23%
Nc1nc(F)nc2c1ncn2[C@@H]1O[C@H](CO)[C@@H](O)[C@@H]1O	2%	·	?	-18%
O=C(CNC(=O)c1cccc(Br)c1)N/N=C/c1ccc[nH]1	6.3µM*	?	?	17%
CC(NC(=O)c1ccccc1F)c1nnc(SCC(=O)N2CCN(c3ccccc3)CC2)n1C (centres undefined)	29%[46.1 µM]	9	-9%	-12%
Cc1noc(C)c1-c1ccc2ncnc(NC3CCNCC3)c2c1	·	·	·	12%
Cc1ccccc1-n1sc2cc(F)ccc2c1=O	?	-98*	-17%	?
NC[C@H](O)c1ccc(O)c(O)c1	14µM*!	-28	?	-11%
Cc1cc2nccc(-c3ccc(Cl)cc3Cl)n2n1	·	-70*	·	31%
CC(=O)NNC(=S)NCCc1ccccc1	-10%[46.1 µM]	?	1%	-7%
OCc1nc2ccccc2n1Cc1ccc(Cl)cc1	-29%	-9	-21%	-12%
O=C(COC(=O)c1cc([N+](=O)[O-])ccc1N1CCOCC1)c1ccc(F)cc1	·	6	·	-8%
O=C(NC1CCN(S(=O)(=O)c2ccc(F)cc2)CC1)c1cccnc1	3%[46.1 µM]	13	7%	-8%
CCc1ccc(NC(=O)C2CCC(CNS(=O)(=O)c3ccc4c(c3)CC(C)N4C(C)=O)CC2)cc1 (centres undefined)	·	29	-1%[46.1 µM]	18µM*
O=C(c1ccc(CS(=O)c2ccccc2Cl)o1)N1CCN(C2CCCCC2)CC1 (centres undefined)	·	-101*	·	0%
Cn1c(=O)n(C)c2cc([N+](=O)[O-])c(N3CCN(C(=O)c4cccc(Cl)c4)CC3)cc21	?	?	?	35µM*
CC(C)c1ccc2c(c1)C(N1CCNCC1)Cc1ccc(F)cc1S2 (centres undefined)	?	-98*	?	-5%
O=C1C(=O)c2ccccc2C(O)=C1CCCCl	·	·	·	28µM*
CCc1cccc(NC(=O)Cn2nc(-c3cc(C)ccc3C)ccc2=O)c1	?	24	0%[46.1 µM]	0%
CN(C)/C=N/C(=S)Nc1ccc(Cl)cc1Cl	-13%[46.1 µM]	-9	?	44%
Cc1onc(-c2c(Cl)cccc2Cl)c1C(=O)N/N=C(\N)COc1ccc(Cl)cc1	?	-78*	-2%	?
CCOc1ccccc1NC(=O)COC(=O)c1cn(CC)c2nc(C)ccc2c1=O	10%[46.1 µM]	-7	-3%[46.1 µM]	0%
COc1cc(C(=O)NCCCN2CCCC2=O)ccc1OCc1ccc(Cl)cc1Cl	-8%	-27	-15%	-16%
N#CC(=C1C=C(Br)C(=NO)C=C1Cl)c1ccc(Cl)cc1	·	2	·	?
Cc1c(CC(=O)NCCc2ccc(Cl)cc2)c(=O)oc2c(C)c3occ(C(C)(C)C)c3cc12	11%[46.1 µM]	-68*	14%[46.1 µM]	-18%
